From the supplement of paper PMC7801607

Tests used:
CHO = experiment: % viability of CHO cells (MTT); higher = less toxic; conditions: 48 h
In short: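 CHO cells were seeded at 10^6 cells/well in 200 µL and left overnight to attach. The medium was then replaced with fresh medium containing compound at 2 or 20 µM for 48 h. Survival was read colorimetrically with the tetrazolium (MTT) assay. Percent viability was expressed relative to untreated cells.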

HepG2-A16-CD81 = experiment: % inhibition of HepG2 viability (CellTiter-Glo); higher = more toxic; conditions: 5 µM
[1] = test system: Plasmodium falciparum NF54 stage IV/V gametocytes; experiment: % inhibition of gametocyte viability (PrestoBlue); higher = more inhibition; conditions: 48 h
In short: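 Stage IV/V NF54 gametocytes (2% gametocytaemia, 5% haematocrit, 100 µL/well) were exposed to compound at 1 or 5 µM. Incubation was 48 h at 37 °C, stationary and hypoxic, followed by 10 µL PrestoBlue for 2 h. Fluorescence at 612 nm was read on 70 µL of transferred supernatant. Percent inhibition of gametocyte viability was normalised to DMSO and kill controls from a single run.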

[2] = test system: Plasmodium falciparum NF54 asexual blood stage; experiment: % inhibition of asexual blood stage proliferation (pLDH); higher = more inhibition; conditions: 72 h
In short: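 Plasmodium falciparum NF54 ring-stage cultures (1% haematocrit, 2% parasitaemia) were exposed to compound at 2 or 20 µM in 96-well plates. Incubation was 72 h at 37 °C under 4% CO2, 3% O2 and 93% N2. Survival was read colorimetrically at 620 nm with the parasite lactate dehydrogenase assay. Percent inhibition of asexual proliferation was normalised to DMSO and kill controls, and the screen was run on two separate occasions.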

[3] = test system: Plasmodium falciparum NF54 stage IV/V gametocytes; experiment: % inhibition of gametocyte viability (ATP bioluminescence); higher = more inhibition; conditions: 24 h
In short: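 In 96-well plates, compound at 1 or 5 µM was added to 30,000 density-gradient-enriched stage IV/V NF54 gametocytes per well and incubated for 24 h at 37 °C. ATP readout used the Promega BacTiter Glo bioluminescence system. Percent inhibition of gametocyte viability comes from a single run, normalised to control wells.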

[4] = test system: Plasmodium falciparum NF54 stage IV/V gametocytes; experiment: % inhibition of gametocyte viability (luciferase reporter); higher = more inhibition; conditions: 48 h
In short: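 Percent inhibition was normalised to controls from a single run. Stage IV/V gametocytes of the NF54-Pfs16-GFP-Luc line, at 2% gametocytaemia and 2% haematocrit, were exposed to compound at 1 or 5 µM for 48 h at 37 °C under stationary, hypoxic conditions. Luminescence was then read from 30 µL lysate mixed with 30 µL Promega luciferin substrate on a GloMax-Multi+ reader with 10 s integration.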

[5] = test system: Plasmodium berghei ANKA liver stage in HepG2-A16-CD81; experiment: % inhibition of liver stage parasite viability (luciferase); higher = more inhibition; conditions: 5 µM; 48 h
Experimental: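 Single-concentration screen of the MMV Pandemic Response Box. P. falciparum NF54 asexual blood stages: pLDH assay, 72 h at 37 °C, 2 and 20 µM, n=2. Stage IV/V gametocytes (NF54): luciferase reporter (NF54-Pfs16-GFP-Luc, 48 h), ATP bioluminescence (24 h) and PrestoBlue (48 h) at 1 and 5 µM, n=1. P. berghei liver stage (luciferase in HepG2-A16-CD81, 48 h post infection) at 5 µM, n=4. All normalised to DMSO and kill controls as % inhibition.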
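Throughout, for % inhibition of HepG2 viability (CellTiter-Glo): HepG2-A16-CD81 hepatoma cells plated as in the liver-stage assay but without sporozoites, with DMSO wells as negative and 25 µM puromycin as positive control.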

SMILES | % viability of CHO cells (CHO; 2 µM) | % viability of CHO cells (CHO; 20 µM) | % inhibition of HepG2 viability (HepG2-A16-CD81) | % inhibition of gametocyte viability ([1]; 1 µM) | % inhibition of gametocyte viability ([1]; 5 µM) | % inhibition of asexual blood stage proliferation ([2]; 2 µM) | % inhibition of asexual blood stage proliferation ([2]; 20 µM) | % inhibition of gametocyte viability ([3]; 1 µM) | % inhibition of gametocyte viability ([3]; 5 µM) | % inhibition of gametocyte viability ([4]; 1 µM) | % inhibition of gametocyte viability ([4]; 5 µM) | % inhibition of liver stage parasite viability [5]
OC1O[C@H](CSc2ccc(F)cc2)[C@@H](O)[C@H]1O (some centres undefined) | 84.4% | -2.31% | -4.06% | < 0% | 18.7% | 91.2% | 90.9% | < 0% | < 0% | < 0% | 0.415% | 31.6%
CC1=C(/C=C/C(C)=C/C=C/C(C)=C/C(=O)Nc2ccc(O)cc2)C(C)(C)CCC1 | 118% | 102% | 4.42% | < 0% | < 0% | 33.3% | 90% | < 0% | < 0% | < 0% | < 0% | 13.4%
CCN(CC)S(=O)(=O)c1ccc(Cl)c(C(=O)Nc2sc3c(c2C#N)CCCC3)c1 | 100% | 109% | 20.9% | < 0% | < 0% | 0.194% | 18.9% | < 0% | < 0% | < 0% | 9.16% | 69.2%
O=C(c1nc2c(C(F)(F)F)cc(C3CC3)cn2c1Cl)N1CCN([C@H]2CC[C@H](O)CC2)C(=O)C1 | 100% | 116% | 0.895% | 28.7% | 6.18% | 14.7% | 46.1% | 10.1% | 1.45% | 3.76% | < 0% | 16.9%
COc1c(F)c(F)cc2c(=O)c(C(=O)O)cn(C3CC3)c12 | 82.2% | 80.7% | 3.68% | 16.8% | 16.9% | 20.8% | 56.5% | < 0% | < 0% | < 0% | < 0% | 15.1%
CCN(CC)CCCC(C)Nc1ccnc2cc(Cl)ccc12 (centres undefined) | 95.9% | 76.9% | 8.97% | 16.9% | 6% | 85.8% | 99.8% | < 0% | < 0% | 29.7% | 5.51% | 14.3%
CC(C)=CCC/C(C)=C/CNCCNC1C2CC3CC(C2)CC1C3 (centres undefined) | 93.3% | 65.4% | 17.1% | 51.3% | 89.7% | 11.7% | 93% | 78% | 90.8% | < 0% | 42.1% | 21.8%
CC(=O)O[C@H]1C[C@@]2(C)[C@@H](C[C@@H](O)[C@H]3[C@@]4(C)CC[C@@H](O)[C@@H](C)[C@@H]4CC[C@@]32C)/C1=C(\CCC=C(C)C)C(=O)O | 108% | 97.1% | -0.207% | < 0% | 2% | 1.38% | 9.02% | < 0% | < 0% | < 0% | < 0% | 36.2%
O=C(Nc1ccc(-c2ccccc2)cc1)C1=C(O)C(Cc2ccccc2)OC1=O (centres undefined) | 93.6% | 90.4% | 13.1% | < 0% | 13.8% | 39.5% | 101% | < 0% | < 0% | < 0% | < 0% | 44.3%
CCCC(=O)OCCc1ccccc1 | 114% | 99.3% | 0.113% | 10.7% | 4.24% | 8.06% | 16.5% | < 0% | < 0% | < 0% | 0.854% | -8.54%
COc1cc2c(O)c3c(c(-c4ccc5c(c4)OCO5)c2cc1OC)C(=O)OC3 | 98% | 86.4% | 58.9% | 13% | 17.7% | 44.2% | 99.9% | < 0% | < 0% | < 0% | < 0% | 58.4%
CCC[C@H](NC(=O)[C@@H]1[C@H]2CCC[C@H]2CN1C(=O)[C@@H](NC(=O)[C@@H](NC(=O)c1cnccn1)C1CCCCC1)C(C)(C)C)C(=O)C(=O)NC1CC1 | 94.8% | 100% | -4.56% | < 0% | 7.89% | 49.1% | 57% | 6.88% | 10.7% | 3.5% | < 0% | 6.72%
COc1ccc2c(c1OC)C(=O)OC2C1c2c(cc3c(c2OC)OCO3)CCN1C (centres undefined) | 102% | -0.468% | 3.76% | < 0% | 5.61% | 42.6% | 68.3% | < 0% | < 0% | 2.79% | 9.42% | 19%
CCCC1(C2CC2)c2cc(Cl)ccc2NC(=O)N1C (centres undefined) | 60.2% | 59.9% | 1.91% | < 0% | 6.87% | 18% | 53.6% | < 0% | < 0% | 0.472% | < 0% | -13.9%
Cc1cc(C2CCCCC2)n(O)c(=O)c1 | 95.2% | 69.7% | 13.4% | < 0% | 58.2% | 9.8% | 77.8% | 36.1% | < 0% | < 0% | < 0% | 14.2%
CC1(C)Cc2c(C#N)c(SCCc3ccccc3)nc(N3CCOCC3)c2CO1 | 112% | 112% | -1.4% | 9.17% | 45.1% | 17.3% | 89.2% | < 0% | < 0% | < 0% | 3.41% | 18.8%
CCCCC(CC)CNC(=N)NC(=N)NCCCCCCNC(=N)NC(=N)NCC(CC)CCCC (centres undefined) | 101% | 124% | 57.5% | 44.5% | 79.2% | 92.1% | 87.5% | 66.4% | 93.8% | 98.7% | 100% | 74%
C=C(C)[C@@H]1CC[C@]2(C(=O)O)CC[C@]3(C)[C@H](CC[C@@H]4[C@@]5(C)CC[C@H](O)C(C)(C)[C@@H]5CC[C@]43C)[C@@H]12 | 98.8% | 111% | 27.7% | 26.9% | 19.3% | 36.2% | 67.2% | 12.2% | 8.94% | 3.4% | < 0% | 
NC(=O)c1cnccn1 | 96% | 75.7% | -2.12% | 9.19% | 38.1% | 38.1% | 70.3% | < 0% | < 0% | < 0% | 14.8% | 14.3%
O=C(Nc1[nH]c(=O)ncc1F)c1ccccc1 | 103% | 106% | 1.79% | 1.43% | 5.2% | 2.42% | 1.98% | < 0% | < 0% | < 0% | < 0% | 24.1%
